The results in this text go back to PubChem BioAssay.

Experiment [1] in a line: kinase inhibitors against Plasmodium liver-stage infection, cell-based, known kinase inhibitor set, luminescence, hepatoma host viability (AID 624392).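 Note: infected cells incubated roughly two days before readout.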 Particulars: Plasmodium liver stage in hepatoma cells, luciferase luminescence, concentration not given here; liver cell % of control: measured here: host liver cell viability; parasite % of control: stronger effect = lower value.
The nature of experiment [2]: inhibitors of Cryptococcus chitosan production, flow cytometry, Cibacron Brilliant Red staining (AID 1347148).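 Note: compound exposure lasted three days at 37 degrees C.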 Particulars: Cryptococcus neoformans chitosan, stronger effect = lower value; at 10 µM unless noted. For orientation: Flow cytometry measures light scatter and fluorescence of single cells or particles in a stream.
Experiment [3] can be described thus: viability rescue of complex I mutant cybrids, primary screen, cell-based, galactose medium, ATP luminescence (AID 1645843;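 active = z-score of at least 1.8 in each of two replicates, scored against plate mean and spread of sample wells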;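 note: positive z means more ATP and so rescue of galactose-driven cybrid death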). As to conditions: complex I mutant cybrid cells, 72 h, stronger effect = higher value.
Experiment [4] can be described thus: LFS_MB_1R medulloblastoma cell growth inhibition, synergistic combos for chromothripsis tumors, cisplatin or BGB combos (AID 1671452; in the data active = inhibition above about 80%;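 note: cells exposed for 96 hours before readout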). Particulars: LFS_MB_1R medulloblastoma cells, stronger effect = higher value.
Experiment [5] is described as follows: CRL2098 osteosarcoma cell growth inhibition, synergistic combos for chromothripsis tumors, BGB or cisplatin IC20 combos (AID 1671454; in the data active = inhibition above about 80%;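 note: cells exposed for 96 h before readout; 0% = vehicle DMSO and 100% = killing by high DMSO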). Particulars: CRL2098 osteosarcoma cells, drug combinations, stronger effect = higher value.
Experiment [6] in a line: HD-MB03 medulloblastoma cell growth inhibition, synergistic combos for chromothripsis tumors, BGB or cisplatin IC20 combos (AID 1671455; in the data active = inhibition above about 83%;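 note: 0% = vehicle DMSO and 100% = high DMSO as cytotoxic control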). Particulars: HD-MB03 medulloblastoma cells, stronger effect = higher value.
A short description of experiment [7]: UWB1.289 ovarian carcinoma cell growth inhibition, synergistic combos for chromothripsis tumors, BGB or cisplatin combos (AID 1671456; in the data active = inhibition above about 80%;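 note: cells exposed to compound for four days; 0% = vehicle DMSO and 100% = killing by high DMSO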). Particulars: UWB1.289 ovarian carcinoma cells, stronger effect = higher value.
Experiment [8] can be described thus: LFS_MB_2R medulloblastoma cell growth inhibition, synergistic combos for chromothripsis tumors, cisplatin combos (AID 1671457; in the data active = inhibition above about 80%;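 note: cells exposed to compound for four days before readout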). Particulars: LFS_MB_2R medulloblastoma cells, stronger effect = higher value.
Experiment [9] in a line: UWB1.289_BRCA1 ovarian cancer growth, cell-based, BGB or cisplatin combinations (AID 1671459; in the data active = inhibition above about 80%). As to conditions: UWB1.289 BRCA1 ovarian carcinoma, drug combinations, stronger effect = higher value.
Experiment [10] can be described thus: human astrocyte viability loss, single and combined drugs, cytotoxicity control for chromothriptic childhood tumor combination screen, cell-based, BGB or cisplatin IC20 combos (AID 1671460; in the data active = inhibition above about 80%;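 note: cells exposed to compounds for 96 hours before viability readout; 0% = vehicle and 100% = killing control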). As to conditions: Human astrocytes, drug combinations, stronger effect = higher value.
A short description of experiment [11]: growth inhibition of RCMB18 medulloblastoma cells, cell-based, cisplatin and BGB IC40 combos (AID 1671462; in the data active = inhibition above about 80%;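 note: cells exposed to compound for four days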). As to conditions: stronger effect = higher value.
Experiment [12] in a line: growth inhibition of CRL1545 osteosarcoma cells, cell-based, cisplatin and BGB IC20 combos (AID 1671464; in the data active = inhibition above about 80%;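 note: cells exposed to compound for 96 hours before readout; 0% = vehicle DMSO and 100% = high DMSO killing control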). Particulars: stronger effect = higher value.
Setting [13] is: measured here: combination with cisplatin, at 0.5 µM.
[14] abbreviates: measured here: combination with cisplatin, at 5 µM.

Values joined by “and” are separate entries in the source; they are usually repeats but may differ in a detail not shown here. Equal entries are not always repeated. More than one record can exist for a structure, and the calls need not agree. Active and inactive are the calls of the source. Unless noted, the rule behind the calls is not given here. Where a SMILES comes first, the peptide text is derived from it. The star is where a group is joined. Cbz = O=C(OCc1ccccc1)*

The term inhibition denotes the relative decrease from the control value, in per cent.

For the compound `Cc1cn(-c2cc(NC(=O)c3ccc(C)c(Nc4nccc(-c5cccnc5)n4)c3)cc(C(F)(F)F)c2)cn1`, in experiment [1], the liver cell % of control is 96.6% and 104% and 98.4%; the parasite % of control is 40.6% (inactive) and 49.1% (inactive) and 89.8% (inactive).

With `CCC(=O)N1CCN(c2ccc(-n3c(=O)ccc4cnc5ccc(-c6cnc7ccccc7c6)cc5c43)cc2C(F)(F)F)CC1`, the liver cell % of control in experiment [1] is 56.3% and 62.9% and 78.1%.

Turning to `CC(C)(C)c1nc2c3cc[nH]c(=O)c3c3cc(F)ccc3c2[nH]1`, in [1], the liver cell % of control is 205% and 286% and 305%; the parasite % of control was 128% (inactive) and 18.5% (inactive) and 5.35% (inactive).

Turning to `CC(C)C[C@@H](C=O)NC(=O)[C@H](CC(C)C)NC(=O)[C@H](CC(C)C)NC(=O)OCc1ccccc1` (Cbz-Leu-Leu-Leu-aldehyde), the fold fluorescence in experiment [2] is 10.3 [at 105.1 µM] (inactive).

On to `COc1cc2nccc(Oc3ccc(NC(=O)NC4CC4)c(Cl)c3)c2cc1C(N)=O`, for which, in experiment [1], the liver cell % of control was 83.2% and 92.7% and 92.2%; the parasite % of control is 3.46% (inactive) and 6.57% (inactive) and 21.7% (inactive).

Take `CC(C)=CC[C@@H](O)C1=CC(=O)c2c(O)ccc(O)c2C1=O`: in [3], the z-score was -2.24 (inactive).

Regarding `O=C(Nc1cn[nH]c1-c1nc2ccc(CN3CCOCC3)cc2[nH]1)NC1CC1`, in experiment [1], the liver cell % of control is 44.3% and 46.2% and 49.7%; the parasite % of control was 0.367% (inactive) and 0.333% (inactive) and 0.278% (inactive).

`Cn1c2ccccc2c2c3c(c4c5ccccc5n(CCC#N)c4c21)CNC3=O`: in [2], the fold fluorescence was 3.75 [at 132.1 µM] (inactive).

Turning to `C=CC(=O)Nc1cc2c(Nc3ccc(F)c(Cl)c3)ncnc2cc1C#CC(C)(C)N1CCN(C)CC1`, in [1], the liver cell % of control was 44% and 49.4% and 70.7%; the parasite % of control is 0.362% (inactive) and 1.83% (inactive) and 6.99% (inactive).

For the compound `Cc1[nH]c2ccccc2c1CCNCc1ccc(/C=C/C(=O)NO)cc1`, the inhibition in experiment [4] (at 0.5 µM) was 93.3% (active) and 50.3% (inactive); in experiment [4] (measured here: combination with BGB IC40, at 0.05 µM), 50.6% and -33.1%; in [4] (setting [13]), 94.8% and 59%; in [4] (setting [14]), 101% and 94.7%; in [5] (at 0.5 µM), 96% (active) and 13.2% (inactive); in [5] (measured here: combination with BGB at IC20, at 0.5 µM) it was 95% and 15.5%. Besides, the inhibition in experiment [5] (measured here: combination with cisplatin at IC20, at 0.5 µM) was 96.9% and -1.5%; in [6] (at 0.5 µM), 99.9% (active) and 93.8% (active); in [6] (measured here: combo with BGB at IC20, at 0.5 µM), 99.8% and 96.6%; in [6] (measured here: combo with cisplatin at IC20, at 0.5 µM), 99.9% and 99.7%; in experiment [7] (at 0.5 µM), 82.2% (active) and 51.9% (inactive); in experiment [7] (measured here: inhibition with BGB combination, at 0.05 µM) it was 27.3% and -1.85%. The inhibition was 42.8% and 21.6% in [7] (measured here: inhibition with cisplatin combination, at 0.05 µM); 91.3% (active) and 29.2% (inactive) in experiment [8] (at 0.5 µM); 101% and 47.2% in experiment [8] (setting [13]); 109% and 98.7% in experiment [8] (setting [14]); 121% and 109% in [9] (BGB combination, concentration series, at 5 µM); 90.3% (active) and 56.4% (inactive) in experiment [9] (at 0.5 µM). Moreover, the inhibition in [9] (cisplatin combination, concentration series, at 5 µM) is 127% and 128%; in experiment [10] (at 0.5 µM), 101% (active) and 33.3% (inactive); in experiment [10] (measured here: combo with BGB IC20, at 0.5 µM) it was 102% and 30.8%; in experiment [10] (measured here: combo with cisplatin IC20, at 0.5 µM), 99.8% and 22.1%; in [11] (at 0.5 µM), 91% (active) and 38.1% (inactive); in experiment [11] (cisplatin combo, at 5 µM), 99% and 97.8%. For the same compound, the inhibition is 28.7% and -11.4% in [11] (measured here: BGB IC40 combination, at 0.05 µM); 95.9% and 50.4% in [11] (setting [13]); 97.1% and 93.2% in [11] (single agent, at 5 µM); 96.5% (active) and 85.3% (active) in [12] (at 0.5 µM); 95.5% and 73.9% in [12] (measured here: with BGB IC20 combination, at 0.5 µM); 96.9% and 90.9% in experiment [12] (measured here: with cisplatin IC20 combination, at 0.5 µM). The inhibition in [12] (single agent, at 0.05 µM) was 93.3% and 52.8%; in experiment [12] (single agent, at 5 µM), 98.9% and 97.5%.
